Inhibition data for 57 compounds are collected here from PubChem BioAssay AID485344 (National Center for Advancing Translational Sciences (NCATS), 2010).

A word on the inhibition: it is the change of the read-out against control, counted positive when it falls.

Hit rate of the full screen: of about 340,000 compounds, about 6,900 (2%) were called active. The entries come from a sample that favours actives as a whole. A number with no mark means an inactive call. No stated cut-off is given here; in the data, active means inhibition above about 30%; inactive means below that, where a call was filed.

The assay deals with D(2) dopamine receptor (Homo sapiens) (UniProt P14416). As to the kind of experiment: HTS Assay for Allosteric Antagonists of the Human D2 Dopamine Receptor: Primary Screen for Antagonists. Further: 0% is about no effect. The conditions noted are these: HEK293 TREx D2 cells, calcium flux, dopamine EC80; at 10 µM; active compounds read high. A digest of the protocol: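 Tetracycline-induced HEK293 T-REx cells expressing D2 force-coupled to calcium signalling were dye-loaded, exposed to compound for 180 s, then challenged with an EC80 of dopamine; calcium flux was followed kinetically for a further 180 s.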
Sequence of D(2) dopamine receptor (Homo sapiens) (P14416 whole entry, looked up): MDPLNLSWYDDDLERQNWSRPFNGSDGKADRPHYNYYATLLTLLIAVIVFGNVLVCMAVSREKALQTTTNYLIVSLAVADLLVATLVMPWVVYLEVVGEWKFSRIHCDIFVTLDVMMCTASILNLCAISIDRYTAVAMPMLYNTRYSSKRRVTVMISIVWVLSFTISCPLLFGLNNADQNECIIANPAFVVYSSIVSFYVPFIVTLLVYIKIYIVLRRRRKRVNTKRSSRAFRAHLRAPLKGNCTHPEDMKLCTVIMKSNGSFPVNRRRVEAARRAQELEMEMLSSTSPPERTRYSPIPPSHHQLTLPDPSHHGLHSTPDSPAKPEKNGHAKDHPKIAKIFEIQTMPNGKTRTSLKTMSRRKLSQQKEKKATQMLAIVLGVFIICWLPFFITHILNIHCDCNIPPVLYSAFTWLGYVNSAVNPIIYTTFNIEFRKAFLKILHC
A general note: Calcium assays in cells follow changes in intracellular calcium, usually with a dye or a luminescent sensor.
Turning to `CCN(CC)S(=O)(=O)c1ccc(N2CCOCC2)c(NC(=O)c2ccc(=O)n(C)n2)c1`, the inhibition was -40.6%.

Regarding `CC(=O)c1sc(NC(=O)CCN2C(=O)C3CC=CCC3C2=O)nc1-c1ccccc1` (configuration not stated), the inhibition was -8.46%. `Cc1[nH]c2ccccc2c1C(=O)CN1CC(C)CC(C)C1` (configuration not stated): the inhibition was 14.4%. Turning to `COc1cccc(NC(=O)COC(=O)/C=C/c2ccco2)c1`, the inhibition was 13.2%. Take `Cc1cccc(NC(=O)C2CCCN(C(=O)Nc3ccc(F)cc3)C2)c1C` (configuration not stated): the inhibition was 36% (active). The result for `COCCN1C(=O)c2oc3c(C)cc(C)cc3c(=O)c2C1c1cccc(O)c1` (configuration not stated) reads 8.13%. On to `CCOc1ccccc1NC(=O)CCS(=O)(=O)c1cccc2nsnc12`, for which the inhibition was 4.79%. For `Cc1oc(-c2ccccc2F)nc1CS(=O)(=O)CC(=O)NCCCN(C)C1CCCCC1`, the inhibition was 45.2% (active). The result for `Cc1ccc(NC(=O)C(C)Sc2nnc(C3CC3)n2C2CC2)cc1S(=O)(=O)N1CCOCC1` (configuration not stated) reads 10%. `COc1ccccc1C(=O)NCC(=O)NCCSc1ccc(Br)cc1`: the inhibition is -18.2%. Consider `O=C(OCC(=O)N1CCOCC1)c1ccc2ccccc2c1`, for which the inhibition was -1.03%. Take `COc1ccc(/C=C/CN2CCCC(C(=O)c3cc(F)ccc3F)C2)cc1` (configuration not stated): the inhibition was 34.2% (active). Turning to `COCCn1c(C)cc(C(=O)CSc2nnc(C3CC3)n2C2CC2)c1C`, the inhibition was -24.6%. On to `COc1cc([N+](=O)[O-])ccc1NC(=O)COC(=O)CCOc1ccc(C)cc1`, for which the inhibition is -25.8%. Turning to `CCN(c1ccccc1)S(=O)(=O)c1ccc(OCC(=O)N2CCCC2)cc1`, the inhibition was -6.24%. With `CC(C)(C)n1ncc2c(=O)n(Cc3c(Cl)cccc3Br)cnc21`, the inhibition is -6.49%.

For the compound `O=C(CCc1ccc(S(=O)(=O)N2CCOCC2)cc1)Nc1ccc2ccccc2c1`, the inhibition was -58.3%. The result for `O=C(c1cn(-c2ccccc2)nc1-c1cccnc1)N1CCN(S(=O)(=O)c2ccccc2F)CC1` reads 17.6%; that for `O=C(Cn1c(N2CCN(C/C=C/c3ccccc3)CC2)nc2ccccc21)c1ccccc1`, 47.6% (active). Take `O=C(COC(=O)C1CC2CCCC(C1)C2=O)NC(=O)c1ccccc1` (configuration not stated): the inhibition is -17.3%. As for `CN(Cc1cccs1)C(=O)CN1C(=O)c2ccccc2S1(=O)=O`, the inhibition was -30.6%. For `CCOc1ccc(S(=O)(=O)N2CCC(C(=O)OCc3ccc(OC)cc3)CC2)cc1`, the inhibition is 5.17%. On to `O=C(CSc1nnc(CN2CCCC2)n1-c1ccc(F)cc1)c1ccc2c(c1)OCO2`, for which the inhibition is 8.14%.

Regarding `CCc1ccc(N2CC(C(=O)N3CCCCCC3)CC2=O)cc1` (configuration not stated), the inhibition is -11.6%.

As to `COc1ccc(-c2nc(CN3CCN(c4ncccn4)CC3)c(C)o2)cc1C`, the inhibition is 0.804%.

On to `COc1ccc(CCC(=O)N2CCN(S(=O)(=O)c3ccc(OC)cc3)CC2)cc1`, for which the inhibition is -16.3%. Take `O=S(=O)(NCCCN1CCOCC1)c1ccc(F)c(Cl)c1`: the inhibition was 26.5%. As for `COc1ccccc1OCC(=O)OCc1cc(-c2ccco2)on1`, the inhibition is 5.46%. Turning to `COc1ccc(CNC(=O)C(C)NCc2ccccc2Cl)cc1` (configuration not stated), the inhibition was 2.26%. Consider `Cc1ccc(NC(=O)COC(=O)CNC(=O)c2ccc(Cl)cc2Cl)cc1S(=O)(=O)N1CCOCC1`, for which the inhibition is -10.2%. With `CCNC(=O)N1CCN(S(=O)(=O)c2ccc3c(c2)OCCCO3)CC1`, the inhibition is 11.7%. For `O=C(Nc1cccc(C(F)(F)F)c1)c1ccc(N2CCNCC2)c([N+](=O)[O-])c1`, the inhibition was 8.47%.

Take `CC(C)NC(=O)NC(=O)CSc1nnc(-c2ccccc2F)n1N`: the inhibition was 26%. Consider `COc1cccc2c(=O)n(CC(=O)N3CCCCCC3)ccc12`, for which the inhibition was 5.43%. As to `CC1CCN(CC(O)COc2ccc(C(=O)c3ccccc3)cc2)CC1` (configuration not stated), the inhibition is 2.36%. Regarding `Cn1c(SCC(=O)Nc2ccc(N3CCOCC3)cc2)nnc1C(F)(F)F`, the inhibition is 6.16%.

Regarding `COc1cccc(C2=CC(=O)C[C@H](c3ccc(F)cc3)C2)c1OC`, the inhibition was 2.64%. On to `CCN(CC)CCn1c2c(c(SCC(=O)Nc3ccc(C(C)C)cc3)nc1=O)CCC2`, for which the inhibition is 14.2%.

Turning to `CC(=O)Nc1ccc(S(=O)(=O)N2CCN(CCCOc3cc(C)ccc3C)CC2)cc1`, the inhibition is 3.73%.

For the compound `CCN(CC(=O)N1CCCC1)S(=O)(=O)c1ccc(F)cc1`, the inhibition was 21.3%. Turning to `COc1ccc(C(=O)Nc2cc(C)ccc2NC(=O)COc2ccccc2)cc1`, the inhibition is 44.4% (active).

Take `C[C@H]1[C@H]2c3nc4ccccc4n3C[C@H]1ON2C1CCCCC1`: the inhibition is 31% (active). Under `OC(COc1ccc(F)cc1Cl)CN1CCc2ccccc2C1` (configuration not stated) stands 68.3% (active). The result for `COc1ccc(N(CCC(=O)NCCc2ccccc2)S(=O)(=O)c2ccc(C)cc2C)cc1` reads -18.2%; that for `CCOC(=O)N1CCN(C(=O)COC(=O)c2cccc(S(C)(=O)=O)c2)CC1`, -13.9%.

For the compound `CCOc1ccccc1/C=c1\sc2nc(-c3ccco3)nn2c1=O`, the inhibition was 33.5% (active). Turning to `COC(=O)CNS(=O)(=O)c1ccc(Cc2ccc(S(=O)(=O)NCC(=O)OC)cc2)cc1`, the inhibition is 41.3% (active). Under `COc1ccc([N+](=O)[O-])cc1N(CC(O)Cn1nnc2ccccc21)S(=O)(=O)c1ccc(C)cc1` (configuration not stated) stands 12.1%.

Turning to `COc1ccc(N2CCN(C(=O)COC(=O)c3cccc(S(=O)(=O)Nc4ccccc4OC)c3)CC2)cc1`, the inhibition is 3.16%.

As for `Cn1c(C(=O)NCCN2CCc3ccccc3C2)cc2c(=O)[nH]c3ccccc3c21`, the inhibition is 32.3% (active). `COc1cccc(-c2nn(C)c3sc(C(=O)N4CCN(c5ccccc5)CC4)cc23)c1`: the inhibition was -14.9%.

In the case of `Cc1ccc(OCCC(=O)OCC(=O)N2c3ccccc3NC(=O)C2(C)C)cc1`, the inhibition is 21.8%. The result for `COC(=O)[C@]1(S(=O)(=O)c2ccccc2)C[C@@H]2ON=C(c3ccc(OC)cc3)[C@@H]2C1` reads -8.41%; that for `CC(C(=O)NC1CCCC1)N1CCN(S(=O)(=O)c2ccccc2Cl)CC1` (configuration not stated), 10.1%; that for `O=C(c1cc2ccccc2o1)N1CCN(S(=O)(=O)c2ccc(Cl)s2)CC1`, 17.4%. As to `O=[N+]([O-])c1ccc(N2CCN(CC(O)COc3ccccc3)CC2)cc1` (configuration not stated), the inhibition was -9.55%. As to `CC(Sc1nnc(C2CC2)n1C1CC1)C(=O)Nc1ccc(C(N)=O)cc1` (configuration not stated), the inhibition is -13.1%.
